Data: PubChem BioAssay AID504832 (National Center for Advancing Translational Sciences (NCATS), 2011)
Hit rate of the full screen: of about 310,000 compounds, about 18,000 (5.8%) were called active. Roughly 22% stayed inconclusive and do not appear here. Calls follow the shape of the dose curve; as a rule, active = well fitted inhibition curve with a large enough effect; inconclusive = small, poorly fitted or top-dose-only effect, or another doubt; inactive = no such curve, though single readings can be large or run the other way. The entries come from a sample that favours actives as a whole. A call without a number means that no potency is given here.
Potency is read from the fitted curve at half-maximal effect.

Assay: Primary qHTS for delayed death inhibitors of the malarial parasite plastid, 48 hour incubation
Details: P. falciparum luciferase growth in erythrocytes; series mostly up to 28.7 µM
Procedure, shortened: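 Here the parasites carry a stable luciferase gene and grow inside erythrocytes in Albumax-based RPMI medium with compound for one erythrocytic cycle. Activity is scored as loss of luminescent signal.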
With `CCCCn1c(N)c(N(CC(C)C)C(=O)CN(C)S(=O)(=O)c2ccc(F)cc2)c(=O)[nH]c1=O` the Potency was “inactive”.
For `O=C(NCCc1ccc(F)cc1)c1ccc2nccnc2c1`, the Potency was “inactive”.
With `CCOc1ccc(NC(=O)CCC(=O)N/N=C/c2ccc([N+](=O)[O-])s2)cc1` the Potency was 11.7 µM (active).
In the case of `COc1ccc(-n2c(C)cc(C(=O)COC(=O)c3cc(OC)c(OC)cc3NC(=O)c3cccs3)c2C)cc1`, the Potency is reported as 4.15 µM (active).
With `COc1ccc2c(C)cc(SCC(=O)NCC3CCCO3)nc2c1` (stereo not given) the Potency was “inactive”.
For `Cc1csc(NC(=O)C2CCN(S(=O)(=O)c3ccccc3)CC2)n1`, the Potency was “inactive”.
In the case of `O=C(NCCSc1ncc(-c2ccccc2)[nH]1)c1ccco1`, the Potency is reported as “inactive”.
In the case of `O=C(NCc1cccc(Cl)c1)C1CCN(c2nnc(N3CCCC3=O)s2)CC1`, the Potency is reported as “inactive”.
For `COc1ccc(/C=C2\SC(=O)N(CCC(=O)NCCCn3ccnc3)C2=O)cc1`, the Potency was “inactive”.
With `CCCCCN(C(=O)CCC(=O)OCC(=O)NCc1ccc(OC)cc1)c1c(N)n(CCCC)c(=O)[nH]c1=O` the Potency was “inactive”.
In the case of `CCSc1nnc(NC(=O)Cc2ccccc2OC)s1`, the Potency is reported as “inactive”.
With `COc1ccc(NC(=O)Cn2ncn3c(cc4ccccc43)c2=O)c(OC)c1OC` the Potency was 10.4 µM (active).
In the case of `O=C(NCCc1nnc2ccc(SCC(=O)N3CCOCC3)nn12)c1ccccc1`, the Potency is reported as “inactive”.
For `O=S(=O)(O)c1nc2ccccc2n1Cc1ccc(Cl)cc1Cl`, the Potency was “inactive”.
In the case of `O=C(Nc1ccc2c(c1)OCCO2)c1ccc(Cl)c(S(=O)(=O)N2CCCCC2)c1`, the Potency is reported as 6.57 µM (active).
With `c1ccc(Cc2cc[n+](Cc3ccccc3)cc2)cc1` the Potency was 1.17 µM (active).
For `COc1ccc(C(=O)C2CCCN(C(=O)c3cc(C)on3)C2)cc1F` (stereo not given), the Potency was “inactive”.
With `O=C(NCc1ccccc1)C1CCCN(S(=O)(=O)c2cccs2)C1` (stereo not given) the Potency was “inactive”.
For `O=C(CSc1nnc2scc(-c3ccc(F)cc3)n12)NCc1ccco1`, the Potency was “inactive”.
In the case of `COc1ccc(/C=C/C(=O)Nc2ccc3c(c2)OCCO3)cc1OC`, the Potency is reported as “inactive”.
For `COc1ccc(C(=O)N2CCN(c3ncccn3)CC2)cc1S(=O)(=O)N1CCOCC1`, the Potency was “inactive”.
For `CCOc1ccc(/C=C/C(=O)N(CC)CC(=O)NCc2cccs2)cc1OC`, the Potency was “inactive”.
For `CC(C)CNS(=O)(=O)c1ccc(CCC(=O)NCc2ccc(Cl)cc2)cc1`, the Potency was “inactive”.
In the case of `CCOC(=O)c1csc(NC(=O)Nc2cccc(OC)c2)n1`, the Potency is reported as “inactive”.
With `O=Cc1c(Nc2ccccc2Cl)nc2ccccn2c1=O` the Potency was “inactive”.
For `Clc1ccc2nc(-c3ccccc3)nc(C(Cl)Cl)c2c1`, the Potency was 10.4 µM (active).
For `Cc1cc(OC(=O)c2ccc(OC(C)C)cc2)c([N+](=O)[O-])c(=O)[nH]1`, the Potency was “inactive”.
For `Clc1cccc(Cl)c1OCCOCCNCc1ccccc1`, the Potency was “inactive”.
In the case of `O=C(CCN1C(=O)C2C3CCC(C3)C2C1=O)Nc1ccc(Cl)cc1Cl` (stereo not given), the Potency is reported as “inactive”.
In the case of `Cc1ccc(C)c(C(C)NC(=O)C2CCCO2)c1` (stereo not given), the Potency is reported as “inactive”.
For `COCCCNC(=O)Cc1ccc(-n2c(C)nc3cccnc32)cc1`, the Potency was “inactive”.
For `Clc1ncn(CCOc2ccccc2)c1Cl`, the Potency was “inactive”.
For `CCOC(=O)c1cnc(-n2nc(C)cc2C)nc1-n1nc(C)cc1C`, the Potency was “inactive”.
For `Cc1cc(Cl)ccc1C(=O)C1CCCN(C(=O)c2nonc2C)C1` (stereo not given), the Potency was “inactive”.
With `Cc1cc2cc(CNC(=O)c3ccc(S(=O)(=O)N4CCOCC4)cc3)ccc2[nH]1` the Potency was 13.1 µM (active).
In the case of `CCc1sc(C(=O)N2CCN(CC(=O)Nc3cccc(F)c3)CC2)cc1C`, the Potency is reported as “inactive”.
With `CC(C)c1c(C(=O)N/N=C/c2ccccc2C(=O)O)nnn1-c1nonc1N` the Potency was “inactive”.
With `Cc1ccc(NC(=O)C(C)OC(=O)Cc2c[nH]c3ccccc23)cc1S(=O)(=O)N1CCOCC1` (stereo not given) the Potency was 5.22 µM (active).
For `C[N+](C)(CCCCCC[N+](C)(C)CCCN1C(=O)c2cccc3cccc(c23)C1=O)CCCN1C(=O)c2cccc3cccc(c23)C1=O`, the Potency was 0.329 µM (active).
In the case of `CCCCn1c(N)c(N(CCOC)C(=O)CSCC(=O)Nc2cccc(C)c2)c(=O)[nH]c1=O`, the Potency is reported as “inactive”.
For `CCN(CC(=O)Nc1c(F)cccc1F)C(=O)c1ccc(S(=O)(=O)N2CCCCC2)cc1`, the Potency was “inactive”.
In the case of `Cc1cc(C)c(C#N)c(SCc2ccccc2C(=O)O)n1`, the Potency is reported as “inactive”.
For `CC(=O)c1cccc(NC(=O)C2CCN(C(=O)c3ccccc3Cl)CC2)c1`, the Potency was “inactive”.
With `O=C(Nc1ccccn1)C1CCN(S(=O)(=O)c2ccccc2)CC1` the Potency was “inactive”.
In the case of `O=C(c1cc(S(=O)(=O)N2CCOCC2)ccc1Cl)N1CCOCC1`, the Potency is reported as “inactive”.
In the case of `COc1ccc(C(=O)CCC(=O)Nc2ccc(Cl)cc2)cc1`, the Potency is reported as “inactive”.
For `Cc1ccc(CS(=O)(=O)CCC(=O)NCc2ccc(F)cc2)cc1`, the Potency was “inactive”.
In the case of `Cc1ccc(NC(=O)NC2CCCCC2)cc1S(=O)(=O)N1CCOCC1`, the Potency is reported as “inactive”.
In the case of `O=S(=O)(c1ccc(SCc2ccccc2)nc1)N1CCCCCC1`, the Potency is reported as “inactive”.
For `CCOC(=O)CC1COCCN1C(=O)c1cc(COc2ccc(F)c(F)c2)on1` (stereo not given), the Potency was “inactive”.
In the case of `COc1cc(C(=S)N2CCOCC2)cc(OC)c1OC(=O)c1ccc([N+](=O)[O-])cc1[N+](=O)[O-]`, the Potency is reported as “inactive”.
With `CC(C)Oc1ccc(CCc2n[nH]c(=S)n2Cc2ccccc2)cc1` the Potency was 2.08 µM (active).
In the case of `Cc1ccc(NC(=O)CSc2cccc3cccnc23)c(C)c1`, the Potency is reported as “inactive”.
For `COc1ccccc1N1CCN(C(=O)c2c(-c3c(Cl)cccc3Cl)noc2C)CC1`, the Potency was 10.4 µM (active).
For `O=S(=O)(NC1CC1)c1ccc(F)c(F)c1`, the Potency was “inactive”.
With `CCC(C)Sc1nc2c(cnn2-c2ccc(F)cc2)c(=O)[nH]1` (stereo not given) the Potency was “inactive”.
For `O=C(COc1cccc2ccccc12)Nc1cc(S(=O)(=O)N2CCOCC2)ccc1N1CCOCC1`, the Potency was 11.7 µM (active).
In the case of `COC(=O)c1c(NC(=O)c2ccccc2F)sc2c1C(C(=O)OC)CC2` (stereo not given), the Potency is reported as “inactive”.
With `CCCCN1C(=O)/C(=C2/Sc3ccc(Cl)cc3N2CC)SC1=S` the Potency was “inactive”.
In the case of `CC(=O)N1CCCc2cc(S(=O)(=O)N3CCCC(C(=O)NCc4ccc(Cl)cc4)C3)ccc21` (stereo not given), the Potency is reported as “inactive”.
For `CCOCCn1c(-c2ccccc2)nc2ccccc21`, the Potency was “inactive”.
For `CCN(C(=O)CSc1nnnn1-c1ccccc1OC)C1CCS(=O)(=O)C1` (stereo not given), the Potency was “inactive”.
In the case of `Cc1ccc(C(=O)NC(=S)Nc2ccc(N3CCOCC3)cc2)cc1`, the Potency is reported as “inactive”.
With `Cc1cccc2c1cnn2C(=O)CCC(=O)NC1CCCCC1` the Potency was “inactive”.
In the case of `COC(=O)CNC(=O)c1cc(-c2ccncc2)nc2ccccc12`, the Potency is reported as “inactive”.
